ALDH1A1 block: blocks purified human ALDH1A1 activity. P00352. Potency, µM (highest dose often 75.3 µM), inactives show at the top dose activity, negative = inhibition, most hits filed as inhibitors. 7.3% of 220,000 active. Purified ALDH1A1, NADH fluorescence, propionaldehyde substrate;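 also: potency is read from the fitted curve at half-maximal effect; plate controls were no enzyme wells and a reference inhibitor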
Target sequence (P00352 whole entry, looked up): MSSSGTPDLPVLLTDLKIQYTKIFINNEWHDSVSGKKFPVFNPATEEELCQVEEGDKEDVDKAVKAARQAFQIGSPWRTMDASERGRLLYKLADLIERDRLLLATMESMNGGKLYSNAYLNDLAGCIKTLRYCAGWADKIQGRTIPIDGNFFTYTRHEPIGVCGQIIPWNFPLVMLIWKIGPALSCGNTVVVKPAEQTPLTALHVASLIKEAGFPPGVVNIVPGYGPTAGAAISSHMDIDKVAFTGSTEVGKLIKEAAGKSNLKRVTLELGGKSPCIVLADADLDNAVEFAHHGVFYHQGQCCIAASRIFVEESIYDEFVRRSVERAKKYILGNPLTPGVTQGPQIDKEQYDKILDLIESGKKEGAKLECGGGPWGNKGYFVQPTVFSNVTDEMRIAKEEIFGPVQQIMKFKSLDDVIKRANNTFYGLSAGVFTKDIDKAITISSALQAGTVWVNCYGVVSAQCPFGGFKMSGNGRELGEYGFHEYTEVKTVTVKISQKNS
HPGD inh: HPGD (human) dehydrogenase inhibition; P15428; purified HPGD, NADH fluorescence kinetic, PGE2 substrate; Potency, µM, without a hit: top-dose activity change, negative = inhibition, actives largely listed as inhibitors; 4.3% of 150,000 active; also: potency is read from the fitted curve at half-maximal effect
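NADH formation kinetics: reaction with 30 uM PGE2 and 1 mM NAD+ (final), 20 nM enzyme, Tris-HCl pH 8 with Tween 20, after 15 min compound preincubation at room temperature. Fluorescence change, last versus first of five reads.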
PNC inhibitor: blocks assembly of the perinucleolar compartment. activity change (PNC), negative = inhibition, % at 10 µM. AID 2417. PC3M PTB-GFP, PNC prevalence imaging, 16 h; hits give low values. 3.1% of 140,000 active;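 active = readout at or below -70, meaning at least 70% loss of cells showing the perinucleolar compartment, a nuclear body marking cancer cells; inconclusive = readout between -30 and a set limit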;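 also: plate controls were DMSO wells for no effect and camptothecin positive control wells for full effect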
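Read-out is percentage of cells bearing a perinucleolar compartment, from automated 20x imaging of fixed, Hoechst-stained PC3M PTB-GFP cells. Cells were seeded 4 h, then exposed 16 h to compound (23 nl of library stock) in duplicate plates.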
* hit, by the source's call; ? = inconclusive; . = no result shown. Hits are enriched below; roughly 11% of the tested compounds scored in any of these assays. Unless noted, calls follow the shape of the dose curve; as a rule, active = well fitted inhibition curve with a large enough effect (not every such curve was filed as active); inconclusive = small, poorly fitted or top-dose-only effect, or another doubt; inactive = no such curve, though single readings can be large or run the other way. Unless noted, % is scaled to controls: 0 for no effect and ±100 for the full control effect.

SMILES	ALDH1A1 block	HPGD inh	PNC inhibitor
COc1cc(C(=O)N/N=C/c2cc([N+](=O)[O-])cs2)cc(OC)c1OC	?	-8%	-103*
CNCCCCOc1ccc(C(C)(C)C)cc1Cl	-7%	.	.
Cc1cc(NS(=O)(=O)c2ccc(NC(=S)NC(=O)c3ccc(Br)cc3)cc2)no1	?	-14%	?
CC(C)(C)C(=O)Cn1c(=N)n(Cc2ccccc2Cl)c2ccccc21	?	0%	33
Cc1ccccc1N(Cc1nnc2n1CCCCC2)C(=O)Nc1ccccc1	0%	-5%	33
CCOC(=O)Cn1c(=O)c2c(nc(N3CCOCC3)n2C)n(C)c1=O	1%	-7%	23
Cc1ccc(CCSc2ccc(C(C)C)cc2)cn1	-10%	.	40
O=C(CNCc1cccs1)Nc1ccc(N2CCCCCC2)cc1	22µM*	.	.
O=c1c2ccccc2n2c(-c3cccc(Cl)c3)nnc2n1Cc1ccccc1	-9%	-20%	15
Cc1c(N=C2SCC(=O)N2/N=C\c2ccc(Br)cc2)c(=O)n(-c2ccccc2)n1C	5%	-2%	-19
CCCOc1cccc(C(=O)NC(=S)Nc2ccccc2)c1	18µM*	-20%	-20
CCSc1nc(-c2ccc(OC)cc2)n(-c2nc3ccccc3s2)n1	?	?	-2
O=C(CSc1cccs1)NCCc1ccccc1	-7%	14µM*	?
CN1CCN(C(=O)c2ccc(N3CCCC3=O)cc2)CC1	7%	13µM*	39
C/C(CC(=O)Nc1ccccc1Cl)=N\NC(=O)C(=O)NCCO	10µM*	.	.
O=C(O)c1cc(=O)cc(C(=O)O)[nH]1	-5%	5%	13
CN(c1ccccc1)S(=O)(=O)c1ccc(NC(=S)NC(=O)C2CC2)cc1	?	-7%	0
N#C/C(=C\c1ccc([N+](=O)[O-])cc1)c1nc(C2CC2)cs1	-1%	-5%	21
CC1(C)CC(=O)CC(=Nc2ccc(C(=O)O)cc2)C1	?	-15%	46
CC(=O)NCCNc1ccc([N+](=O)[O-])cn1	4%	-16%	30
COc1ccc(C(=O)NC(=O)COC(=O)C2COc3ccccc3O2)cc1 (centres undefined)	6%	-1%	7
O=C(CSc1ccccn1)N/N=C/c1ccccc1[N+](=O)[O-]	?	-8%	-9
O=C(COc1ccccc1)N/N=C/c1cc2c(cc1[N+](=O)[O-])OCO2	-17%	-15%	?
Cc1nnc(NC(=O)CCSc2ccc(Cl)cc2)s1	9%	.	.
Cc1csc(/C(=N\O)c2csc(C)n2)n1	16%	-10%	-100*
SMILES	ALDH1A1 block	HPGD inh	PNC inhibitor
COc1ccc(OC)c(NC(=O)CN2C(=O)NC3(CCOc4ccccc43)C2=O)c1 (centres undefined)	8%	-4%	-3
COc1ccc(/C=C(/C#N)C(=O)Nc2ccccc2C)cc1C(=O)O	5%	-16%	-16
Nc1scc2c(C(=O)N/N=C/c3ccc(Cl)cc3)nn(-c3ccccc3)c(=O)c12	10µM*	14µM*	?
O=C(O)CSc1nnc(-c2ccccc2)o1	-4%	-3%	10
O=S(=O)(Nc1cccc2[nH]ncc12)c1cccs1	-14%	.	.
COc1ccc(-c2nc3c(c4c2C[C@H](c2ccccc2)OC4)CN(S(=O)(=O)c2ccc(C#N)cc2)CC3)c(C)c1	0.5µM*	1%	.
CN1CCN(c2ccc(S(=O)(=O)N3CCCCC3)cc2NC(=O)c2ccc(C#N)cc2)CC1	-7%	-12%	27
COc1ccc(-c2cc(C(=O)N3CCCCC3)no2)cc1OC	-9%	14µM*	?
CCOC(=O)C1=CN(c2cccc(F)c2)C=C(C(=O)OCC)C1c1cc(OC)c(O)c([N+](=O)[O-])c1	6%	?	?
CCS(=O)(=O)N1CCC(C(=O)NCc2cccs2)CC1	-10%	2%	-5
O=C(NC1CCCCC1)c1ccc(NS(=O)(=O)c2cccc3cccnc23)cc1	7.9µM*	.	.
O=C(c1cc(-c2ccco2)nn1-c1cccc(Cl)c1)N1CCCCC1	3.5µM*	1.6µM*	?
COc1ccc(OC)c(NC(=O)c2ccccc2NS(=O)(=O)c2cccc3cccnc23)c1	?	?	0
Cc1cc(C)c(NC(=O)C2CCCN2CCOC(=O)c2cccc([N+](=O)[O-])c2)c(C)c1 (centres undefined)	40µM*	-5%	-19
COCC(C)n1c(C)cc(C(=O)CSc2nc3ccccc3c(=O)[nH]2)c1C (centres undefined)	-8%	32µM*	36
Cc1ccc([N+](=O)[O-])cc1NC(=S)NC(=O)CC(C)(C)C	-14%	16µM*	3
COCc1cc(=O)[nH]c(SCCS(=O)(=O)c2ccc(C)cc2)n1	0.79µM*	.	.
CCCCCCCCCCCCCCCC(=O)OC[C@H](COP(=O)([O-])OCC[N+](C)(C)C)OC(=O)CCCCCCCCCCCCCCC	9%	-5%	38
COc1ccc(OC)c(C(=O)COC(=O)CNC(=O)C2CCCCC2)c1	-5%	-16%	-2
CCc1ccc2nc3n[nH]c(N)c3cc2c1	?	28µM*	-8
CN(C(=O)Cn1nnc(-c2cccc(C(F)(F)F)c2)n1)C1CCCCC1	35µM*	-8%	57
CCOC(=O)C1CCN(C(c2cc3ccc(C)cc3[nH]c2=O)c2nnnn2C2CCCCC2)CC1 (centres undefined)	?	-23%	15
CS(=O)(=O)N(CC(=O)Nc1cccc(F)c1)Cc1ccccc1	5%	0%	9
COC(C#CCCN(C)C)(c1ccccc1)c1ccccc1	?	-6%	-24
Cc1cc(C)c2nc(NC(=O)[C@@H](NC(=O)c3cccc(S(=O)(=O)N4CCOCC4)c3)C(C)C)sc2c1	0%	-17%	21
SMILES	ALDH1A1 block	HPGD inh	PNC inhibitor
COc1ccc(/C=N\NC(=O)C2=NNC(=O)C2C)cc1 (centres undefined)	4%	-13%	26
Cc1onc(-c2c(F)cccc2Cl)c1C(=O)OCn1nnc2ccccc2c1=O	-3%	13µM*	67
O=C(CCCCl)NC(=S)Nc1cc(C(F)(F)F)ccc1N1CCOCC1	-5%	-9%	1
O=C(N/C(=C/c1cccc([N+](=O)[O-])c1)C(=O)N1CCCCC1)c1cccs1	?	-5%	-29
CCC(C)N1CCCCC1C(=O)Nc1c(C)cc(C)cc1C (centres undefined)	6%	-14%	?
C(=N\Nc1nc(-c2ccccc2)cs1)/c1cccnc1	-13%	-15%	-22
CC(C)(C)NC(=O)[C@H]1CN(Cc2cccnc2)CCN1C[C@@H](O)C[C@@H](Cc1ccccc1)C(=O)N[C@H]1c2ccccc2C[C@H]1O	20%	-21%	.
Nc1ccc(N)c(Cl)c1	22µM*	?	.
COC(=O)[C@@]1(Cc2ccc(F)cc2)[C@@H]2[C@@H](CC(=O)[C@H]2CC(=O)C(=O)N(C)C)CN1C(=O)c1ccccc1	20%	-2%	30
COC(=O)[C@H]1Cc2c([nH]c3ccccc23)CN1C(=O)COc1ccc2c(C)cc(=O)oc2c1	?	-19%	.
Cc1cc(C)n(S(=O)(=O)c2cccc(Cl)c2Cl)n1	3%	-7%	20
Cc1ccc(N2C(=O)CC(Sc3ccccc3C(=O)O)C2=O)c([N+](=O)[O-])c1 (centres undefined)	2µM*	.	.
N#CCSc1nc2ccccc2c(=O)n1CCCC(=O)NCc1ccco1	-3%	.	.
CC(SCc1ccccc1)C(=O)N/N=C/c1cccs1 (centres undefined)	11%	-11%	10
COC(=O)C1C(=O)c2c([nH]c(C(=O)OC3CCCC3C)c2C)CC1C (centres undefined)	13µM*	-5%	-8
CC(=O)c1c(C)nc(-c2ccccc2)n1O	9%	-13%	3
